From the supplement of paper PMC10849652
The full data set covers some 7,900 targets. This sample favours those with a hit. About 0.6% of all pairs of compound and target were hits.

Legend:
Assay in all cases: log2 fold change, soluble protein after heating vs DMSO (PISA); higher = thermal stabilisation; K562 cells, 10 uM, 30 min; active = over 0.2 and 3.5 SD of the protein, either way, in both replicates (recomputed)
[1] = compound: CC[C@@H]1C(=O)N(C)c2cnc(Nc3ccc(C(=O)NC4CCN(C)CC4)cc3OC)nc2N1C1CCCC1
In short: (§1)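 K562 cells at 2×10^6 cells/mL were treated with 10 μM compound for 30 min. Aliquots were heated for 3 min across 48°C-58°C, pooled, and extracted in PBS with 0.5% NP-40 at 4°C; soluble protein was the supernatant after 21,000xg for 90 min. Soluble protein was quantified by TMTpro 16plex LC-MS/MS with channel sums equalised, and reported as log2 fold change in thermal stability against DMSO controls, with values from duplicates.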

volasertib = compound: CC[C@@H]1C(=O)N(C)c2cnc(Nc3ccc(C(=O)N[C@H]4CC[C@H](N5CCN(CC6CC6)CC5)CC4)cc3OC)nc2N1C(C)C [volasertib]
In short: as §1

[2] = compound: CC[C@H](C)N1C=C(C2=C(C=C(C=C21)C3=CN=C(C=C3)N4CCNCC4)C(=O)NCC5=C(C=C(NC5=O)C)C)C
In short: as §1

epoxomicin = compound: CC[C@H](C)[C@@H](C(=O)N[C@@H]([C@@H](C)O)C(=O)N[C@@H](CC(C)C)C(=O)[C@]1(CO1)C)NC(=O)[C@H]([C@@H](C)CC)N(C)C(=O)C [epoxomicin]
In short: as §1

[3] = compound: CCn1c(C(=O)N(C2CC2)C2CC2)cc2c3c(ncn3C)c(Nc3cc(C)n(C)n3)nc21
In short: as §1

[4] = compound: CCn1cc(-c2ccnc3[nH]c(-c4cccc(CN(C)C)c4)cc23)c(-c2ccc(NC(=O)N(C)C)cc2)n1
In short: as §1

[5] = compound: CN(C)CC(=O)Nc1ccc2[nH]c(=O)c3ccccc3c2c1
In short: as §1

rosiglitazone = compound: CN(CCOC1=CC=C(C=C1)C[C@H]2C(=O)NC(=O)S2)C3=CC=CC=N3 (racemic) [rosiglitazone]
In short: as §1

[6] = compound: CN1C2=C(C3=C1C(=O)N(N=C3)CC4=CC(=CC=C4)N)SC(=C2)S(=O)C
In short: as §1

[7] = compound: CN1CCC(CNc2ccc3ncc(-c4cccc(OC(F)(F)F)c4)n3n2)CC1
In short: as §1

saracatinib = compound: CN1CCN(CCOc2cc(OC3CCOCC3)c3c(Nc4c(Cl)ccc5c4OCO5)ncnc3c2)CC1 [saracatinib]
In short: as §1

sotrastaurin = compound: CN1CCN(c2nc(C3=C(c4c[nH]c5ccccc45)C(=O)NC3=O)c3ccccc3n2)CC1 [sotrastaurin]
In short: as §1

alvocidib = compound: CN1CC[C@H](c2c(O)cc(O)c3c(=O)cc(-c4ccccc4Cl)oc23)[C@H](O)C1 [alvocidib]
In short: as §1

Tubastatin A = compound: CN1CCc2c(c3ccccc3n2Cc2ccc(C(=O)NO)cc2)C1 [Tubastatin A]
In short: as §1

[8] = compound: CNC(=O)C1=CC=CC=C1NC2=NC(=NC=C2Cl)NC3=C(C=C(C=C3)N4CCOCC4)OC
In short: as §1

defactinib = compound: CNC(=O)c1ccc(Nc2ncc(C(F)(F)F)c(NCc3nccnc3N(C)S(C)(=O)=O)n2)cc1 [defactinib]
In short: as §1

rucaparib = compound: CNCc1ccc(-c2[nH]c3cc(F)cc4c3c2CCNC4=O)cc1 [rucaparib]
In short: as §1

[9] = compound: CNc1nc(-c2ccc3c(N)n[nH]c3c2)cc(N2C[C@@H](C(=O)NC3CCCCC3)CC[C@H]2C)n1
In short: as §1

encorafenib = compound: COC(=O)N[C@@H](C)CNc1nccc(-c2cn(C(C)C)nc2-c2cc(Cl)cc(NS(C)(=O)=O)c2F)n1 [encorafenib]
In short: as §1

[10] = compound: COC(=O)[C@H](CCSC)NC(=O)C1=C(C=C(C=C1)NC[C@H](CS)N)C2=CC=CC=C2
In short: as §1

Measured: log2 fold change

TBC1D5 isoform 2 (UniProt Q92609)
inactive: [2] 0.113 | epoxomicin 0.069 | [3] -0.076 | [4] -0.016 | [5] 0.039 | rosiglitazone 0.022 | [6] 0.021 | saracatinib -0.033 | sotrastaurin -0.169 | alvocidib -0.077 | Tubastatin A -0.036 | [8] -0.013 | defactinib -0.088 | rucaparib 0.015 | [9] -0.159 | encorafenib 0.119 | [10] -0.055
active: [1] -0.397 | volasertib -0.854 | [7] -0.375

SLC25A4 (UniProt P12235)
Chain of UniProt P12235 (P12235 whole entry, looked up): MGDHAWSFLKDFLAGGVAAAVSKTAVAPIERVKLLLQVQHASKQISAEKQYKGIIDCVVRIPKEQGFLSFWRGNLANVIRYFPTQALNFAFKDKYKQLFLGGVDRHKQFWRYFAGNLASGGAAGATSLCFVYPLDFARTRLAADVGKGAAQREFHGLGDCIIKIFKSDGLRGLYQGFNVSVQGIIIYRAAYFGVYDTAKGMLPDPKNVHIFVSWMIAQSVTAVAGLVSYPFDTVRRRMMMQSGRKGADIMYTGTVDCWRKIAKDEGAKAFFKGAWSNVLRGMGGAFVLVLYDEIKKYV
inactive: [1] -0.012 | volasertib 0.06 | [2] -0.024 | epoxomicin 0.009 | [3] 0.034 | [4] 0.037 | [5] -0.053 | rosiglitazone -0.001 | [6] -0.038 | [7] -0.001 | saracatinib -0.022 | sotrastaurin 0.029 | alvocidib 0.068 | Tubastatin A -0.138 | [8] 0.044 | defactinib 0.012 | rucaparib -0.061 | [9] -0.026 | encorafenib -0.001 | [10] 0.019

THYN1 (UniProt Q9P016)
Chain of UniProt Q9P016 (Q9P016 whole entry, looked up): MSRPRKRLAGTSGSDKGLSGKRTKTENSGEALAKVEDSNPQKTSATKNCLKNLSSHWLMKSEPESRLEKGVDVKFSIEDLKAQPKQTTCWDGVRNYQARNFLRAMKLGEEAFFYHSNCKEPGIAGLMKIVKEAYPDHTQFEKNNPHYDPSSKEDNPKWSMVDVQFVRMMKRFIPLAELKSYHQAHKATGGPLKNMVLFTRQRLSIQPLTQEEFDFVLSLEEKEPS
inactive: [1] 0.059 | volasertib 0.09 | [2] 0.048 | epoxomicin 0.016 | [3] 0.072 | [4] -0.04 | [5] -0.004 | rosiglitazone 0.001 | [6] -0.09 | [7] 0.09 | saracatinib -0.062 | sotrastaurin -0.022 | alvocidib -0.008 | Tubastatin A -0.006 | [8] 0.079 | defactinib -0.002 | rucaparib 0.029 | [9] 0.072 | encorafenib 0 | [10] -0.029

SRRM2 (UniProt Q9UQ35)
inactive: [1] -0.025 | volasertib 0.009 | [2] 0.046 | epoxomicin -0.071 | [3] -0.016 | [4] -0.072 | [5] 0.053 | rosiglitazone 0.046 | [6] 0.062 | [7] -0.222 | saracatinib -0.026 | sotrastaurin -0.048 | Tubastatin A 0.093 | [8] -0.264 | defactinib -0.298 | rucaparib 0.013 | [9] -0.009 | encorafenib -0.013 | [10] 0.047
active: alvocidib -0.412

TGFBR1 isoform 2 (UniProt P36897)
Chain of UniProt P36897 (P36897 whole entry, looked up): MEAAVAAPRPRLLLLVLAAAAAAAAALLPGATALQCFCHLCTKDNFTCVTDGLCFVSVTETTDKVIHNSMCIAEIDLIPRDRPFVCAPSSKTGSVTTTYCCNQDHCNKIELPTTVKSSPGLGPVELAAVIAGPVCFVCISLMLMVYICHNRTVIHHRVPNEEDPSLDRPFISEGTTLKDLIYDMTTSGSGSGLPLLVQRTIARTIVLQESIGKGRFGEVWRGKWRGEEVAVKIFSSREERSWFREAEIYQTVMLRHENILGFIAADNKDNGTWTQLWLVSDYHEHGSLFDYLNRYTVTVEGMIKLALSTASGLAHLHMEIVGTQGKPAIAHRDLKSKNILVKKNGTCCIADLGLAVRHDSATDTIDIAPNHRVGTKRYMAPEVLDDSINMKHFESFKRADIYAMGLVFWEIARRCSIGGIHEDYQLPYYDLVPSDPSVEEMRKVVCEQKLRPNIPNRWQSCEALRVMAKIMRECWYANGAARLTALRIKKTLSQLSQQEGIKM
inactive: [1] -0.041 | volasertib -0.179 | [2] -0.022 | epoxomicin 0.033 | [3] -0.049 | [4] -0.023 | [5] -0.028 | rosiglitazone 0.122 | [6] 0.021 | [7] 0.076 | sotrastaurin 0.026 | alvocidib -0.009 | Tubastatin A 0.023 | [8] -0.045 | defactinib 0.039 | rucaparib 0.096 | [9] 0.041 | encorafenib 0.041 | [10] -0.055
active: saracatinib 0.371

SSB (UniProt P05455)
Chain of UniProt P05455 (P05455 whole entry, looked up): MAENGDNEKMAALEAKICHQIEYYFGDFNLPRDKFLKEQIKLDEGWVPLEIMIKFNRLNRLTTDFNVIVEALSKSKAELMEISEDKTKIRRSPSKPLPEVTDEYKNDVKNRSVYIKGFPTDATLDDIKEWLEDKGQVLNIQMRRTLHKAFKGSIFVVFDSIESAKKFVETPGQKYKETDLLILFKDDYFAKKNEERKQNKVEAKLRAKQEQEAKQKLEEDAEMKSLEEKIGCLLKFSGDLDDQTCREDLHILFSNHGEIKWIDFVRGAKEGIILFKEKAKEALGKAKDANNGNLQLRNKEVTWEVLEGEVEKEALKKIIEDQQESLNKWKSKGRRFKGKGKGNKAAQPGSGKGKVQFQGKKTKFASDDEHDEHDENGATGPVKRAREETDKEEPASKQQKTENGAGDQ
inactive: [1] -0.154 | volasertib -0.131 | [2] 0.083 | epoxomicin -0.011 | [3] 0.015 | [4] 0.04 | [5] -0.012 | rosiglitazone 0.044 | [6] -0.001 | [7] -0.194 | saracatinib -0.001 | sotrastaurin -0.158 | alvocidib -0.123 | Tubastatin A 0.015 | [8] 0.016 | defactinib -0.187 | rucaparib -0.031 | [9] -0.089 | encorafenib 0 | [10] 0.042

SNX11 (UniProt Q9Y5W9)
Chain of UniProt Q9Y5W9 (Q9Y5W9 whole entry, looked up): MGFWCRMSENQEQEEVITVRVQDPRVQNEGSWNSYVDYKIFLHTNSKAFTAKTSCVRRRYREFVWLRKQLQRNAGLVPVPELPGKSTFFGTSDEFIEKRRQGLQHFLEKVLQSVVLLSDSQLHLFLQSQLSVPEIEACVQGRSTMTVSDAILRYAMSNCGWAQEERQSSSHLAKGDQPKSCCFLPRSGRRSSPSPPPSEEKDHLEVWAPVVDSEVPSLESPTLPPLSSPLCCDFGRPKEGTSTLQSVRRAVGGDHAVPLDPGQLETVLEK
inactive: [1] -0.167 | volasertib -0.324 | [2] 0.066 | epoxomicin -0.031 | [3] -0.097 | [4] -0.022 | [5] -0.024 | rosiglitazone -0.007 | [6] 0.167 | saracatinib -0.055 | sotrastaurin -0.055 | alvocidib -0.135 | Tubastatin A -0.014 | [8] 0.011 | defactinib -0.02 | rucaparib -0.001 | [9] 0.055 | encorafenib -0.074 | [10] 0.002
active: [7] -0.646

SLC25A39 (UniProt Q9BZJ4)
Chain of UniProt Q9BZJ4 (Q9BZJ4 whole entry, looked up): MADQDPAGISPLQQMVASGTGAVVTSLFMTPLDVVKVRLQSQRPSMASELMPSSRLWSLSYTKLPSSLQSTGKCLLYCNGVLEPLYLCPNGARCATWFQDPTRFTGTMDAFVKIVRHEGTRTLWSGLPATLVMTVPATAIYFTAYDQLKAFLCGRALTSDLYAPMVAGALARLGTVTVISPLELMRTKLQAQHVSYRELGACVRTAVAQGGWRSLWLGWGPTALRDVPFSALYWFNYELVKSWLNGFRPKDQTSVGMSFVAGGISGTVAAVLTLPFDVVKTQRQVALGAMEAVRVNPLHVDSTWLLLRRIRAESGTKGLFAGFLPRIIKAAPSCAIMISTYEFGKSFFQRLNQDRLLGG
active: [7] -0.82
inactive: [1] 0.029 | volasertib -0.06 | [2] 0.087 | epoxomicin 0.081 | [3] 0.096 | [4] -0.12 | [5] 0.06 | rosiglitazone -0.03 | [6] 0.012 | saracatinib 0.107 | sotrastaurin -0.076 | alvocidib 0.134 | Tubastatin A -0.18 | [8] -0.118 | defactinib -0.044 | rucaparib -0.01 | [9] 0.015 | encorafenib 0.005 | [10] 0.041

SLC30A10 (UniProt Q6XR72)
Chain of UniProt Q6XR72 (Q6XR72 whole entry, looked up): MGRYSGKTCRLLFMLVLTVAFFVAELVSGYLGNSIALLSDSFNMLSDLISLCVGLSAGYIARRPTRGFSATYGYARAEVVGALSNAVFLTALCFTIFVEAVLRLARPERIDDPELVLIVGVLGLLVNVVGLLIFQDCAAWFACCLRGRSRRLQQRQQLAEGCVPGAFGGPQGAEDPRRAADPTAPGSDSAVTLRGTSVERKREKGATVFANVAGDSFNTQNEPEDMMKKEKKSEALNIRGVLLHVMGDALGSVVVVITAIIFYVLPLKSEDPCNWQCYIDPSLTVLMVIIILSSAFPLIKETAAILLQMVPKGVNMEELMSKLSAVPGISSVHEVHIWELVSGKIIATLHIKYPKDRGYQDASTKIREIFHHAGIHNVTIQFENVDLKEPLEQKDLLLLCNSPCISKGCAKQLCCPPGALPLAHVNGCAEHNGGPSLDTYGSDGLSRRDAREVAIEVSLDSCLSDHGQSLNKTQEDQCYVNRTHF
inactive: [1] 0 | volasertib -0.052 | [2] -0.052 | epoxomicin 0.045 | [3] 0.023 | [4] -0.244 | [5] -0.028 | rosiglitazone 0.039 | [6] -0.087 | [7] 0.044 | saracatinib -0.075 | sotrastaurin 0.031 | alvocidib -0.031 | Tubastatin A 0.008 | [8] -0.025 | defactinib 0.012 | rucaparib -0.073 | [9] -0.036 | encorafenib 0.001 | [10] -0.011

TBCD (UniProt Q9BTW9)
active: volasertib -0.315
inactive: [1] -0.061 | [2] 0.074 | epoxomicin -0.012 | [3] 0.028 | [4] -0.002 | [5] 0.033 | rosiglitazone 0.016 | [6] -0.044 | [7] -0.094 | saracatinib 0.003 | sotrastaurin -0.056 | alvocidib -0.096 | Tubastatin A 0.05 | [8] -0.016 | defactinib -0.056 | rucaparib 0 | [9] -0.031 | encorafenib 0.018 | [10] -0.007

TIMM44 (UniProt O43615)
Chain of UniProt O43615 (O43615 whole entry, looked up): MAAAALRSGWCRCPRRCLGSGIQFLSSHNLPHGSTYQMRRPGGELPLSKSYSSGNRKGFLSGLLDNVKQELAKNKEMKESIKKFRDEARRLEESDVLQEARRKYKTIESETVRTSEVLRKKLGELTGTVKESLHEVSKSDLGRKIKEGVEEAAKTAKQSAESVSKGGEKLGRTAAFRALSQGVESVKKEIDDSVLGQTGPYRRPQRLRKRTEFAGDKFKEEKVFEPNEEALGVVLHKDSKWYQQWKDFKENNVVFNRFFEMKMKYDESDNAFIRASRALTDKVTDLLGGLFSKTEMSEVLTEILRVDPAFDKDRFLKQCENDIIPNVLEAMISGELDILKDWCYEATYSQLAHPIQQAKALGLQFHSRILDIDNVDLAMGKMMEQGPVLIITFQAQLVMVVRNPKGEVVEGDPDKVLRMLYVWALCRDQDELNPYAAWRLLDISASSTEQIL
inactive: [2] -0.004 | epoxomicin 0.057 | [3] -0.006 | [4] -0.091 | [5] 0.012 | rosiglitazone 0.036 | [6] -0.056 | saracatinib -0.055 | sotrastaurin -0.132 | alvocidib -0.044 | Tubastatin A -0.055 | [8] -0.012 | defactinib -0.035 | rucaparib -0.12 | [9] -0.057 | encorafenib 0.054 | [10] 0.007
active: [1] -0.412 | volasertib -0.57 | [7] -0.886

SLC38A9 (UniProt Q8NBW4)
Chain of UniProt Q8NBW4 (Q8NBW4 whole entry, looked up): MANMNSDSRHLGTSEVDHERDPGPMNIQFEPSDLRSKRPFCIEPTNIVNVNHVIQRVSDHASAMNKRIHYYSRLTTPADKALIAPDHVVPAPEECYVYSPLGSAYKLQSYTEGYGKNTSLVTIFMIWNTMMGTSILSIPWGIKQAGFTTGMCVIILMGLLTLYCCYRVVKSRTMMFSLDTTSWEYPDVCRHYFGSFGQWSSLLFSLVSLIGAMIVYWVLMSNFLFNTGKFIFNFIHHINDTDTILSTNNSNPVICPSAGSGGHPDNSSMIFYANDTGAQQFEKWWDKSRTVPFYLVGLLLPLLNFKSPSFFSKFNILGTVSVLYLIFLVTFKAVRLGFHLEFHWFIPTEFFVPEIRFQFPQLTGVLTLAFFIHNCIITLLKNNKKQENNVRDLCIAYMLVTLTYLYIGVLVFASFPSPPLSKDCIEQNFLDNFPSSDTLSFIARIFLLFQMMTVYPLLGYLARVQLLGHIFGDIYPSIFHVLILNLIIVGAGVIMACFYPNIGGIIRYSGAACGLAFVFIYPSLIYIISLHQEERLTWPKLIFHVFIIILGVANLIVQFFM
inactive: [1] -0.013 | volasertib -0.003 | [2] -0.022 | epoxomicin -0.02 | [3] 0.007 | [4] 0.055 | [5] -0.039 | rosiglitazone 0.003 | [6] 0.029 | [7] -0.197 | saracatinib 0.053 | sotrastaurin -0.184 | alvocidib -0.024 | Tubastatin A -0.05 | [8] 0.025 | defactinib -0.038 | rucaparib -0.048 | [9] -0.073 | encorafenib -0.001 | [10] 0.001

TAOK3 (UniProt Q9H2K8)
Chain of UniProt Q9H2K8 (Q9H2K8 whole entry, looked up): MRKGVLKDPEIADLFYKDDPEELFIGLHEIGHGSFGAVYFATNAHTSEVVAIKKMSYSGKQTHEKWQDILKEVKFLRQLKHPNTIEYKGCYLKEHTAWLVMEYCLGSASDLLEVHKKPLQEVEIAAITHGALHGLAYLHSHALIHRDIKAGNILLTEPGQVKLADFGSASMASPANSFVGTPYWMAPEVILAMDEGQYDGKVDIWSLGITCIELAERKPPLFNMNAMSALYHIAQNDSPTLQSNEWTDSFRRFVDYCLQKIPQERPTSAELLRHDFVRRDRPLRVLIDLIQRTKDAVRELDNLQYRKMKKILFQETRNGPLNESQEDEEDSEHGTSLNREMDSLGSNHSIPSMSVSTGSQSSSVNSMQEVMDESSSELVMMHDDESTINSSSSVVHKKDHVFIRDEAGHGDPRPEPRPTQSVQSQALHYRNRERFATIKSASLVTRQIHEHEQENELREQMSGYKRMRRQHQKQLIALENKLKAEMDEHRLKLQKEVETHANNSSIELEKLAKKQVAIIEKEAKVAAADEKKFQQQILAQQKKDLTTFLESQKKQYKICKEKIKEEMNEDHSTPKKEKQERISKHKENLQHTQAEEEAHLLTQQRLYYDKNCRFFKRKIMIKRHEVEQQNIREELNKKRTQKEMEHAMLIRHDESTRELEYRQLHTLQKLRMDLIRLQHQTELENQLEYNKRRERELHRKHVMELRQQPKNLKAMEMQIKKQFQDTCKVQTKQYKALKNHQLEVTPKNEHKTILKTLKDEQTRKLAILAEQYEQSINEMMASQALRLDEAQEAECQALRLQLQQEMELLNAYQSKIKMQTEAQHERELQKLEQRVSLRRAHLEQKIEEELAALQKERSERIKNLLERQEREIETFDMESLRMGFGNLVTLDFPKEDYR
inactive: [1] -0.005 | volasertib -0.083 | [2] 0.058 | epoxomicin 0.007 | [3] 0.007 | [4] -0.019 | [5] 0.059 | rosiglitazone 0.001 | [6] -0.067 | [7] -0.059 | saracatinib -0.002 | sotrastaurin -0.089 | alvocidib -0.062 | Tubastatin A 0.042 | [8] -0.031 | defactinib -0.109 | rucaparib -0.013 | [9] 0.019 | encorafenib 0.052 | [10] -0.044

STK39 (UniProt Q9UEW8)
active: [7] -0.25
inactive: [1] -0.062 | volasertib -0.139 | [2] 0.023 | epoxomicin 0.054 | [3] -0.055 | [4] -0.036 | [5] -0.011 | rosiglitazone 0.049 | [6] 0.005 | saracatinib -0.014 | sotrastaurin -0.017 | alvocidib 0.013 | Tubastatin A 0.009 | [8] -0.045 | defactinib -0.015 | rucaparib 0.014 | [9] -0.008 | encorafenib 0.039 | [10] 0.056

SNX6 (UniProt Q9UNH7)
Chain of UniProt Q9UNH7 (Q9UNH7 whole entry, looked up): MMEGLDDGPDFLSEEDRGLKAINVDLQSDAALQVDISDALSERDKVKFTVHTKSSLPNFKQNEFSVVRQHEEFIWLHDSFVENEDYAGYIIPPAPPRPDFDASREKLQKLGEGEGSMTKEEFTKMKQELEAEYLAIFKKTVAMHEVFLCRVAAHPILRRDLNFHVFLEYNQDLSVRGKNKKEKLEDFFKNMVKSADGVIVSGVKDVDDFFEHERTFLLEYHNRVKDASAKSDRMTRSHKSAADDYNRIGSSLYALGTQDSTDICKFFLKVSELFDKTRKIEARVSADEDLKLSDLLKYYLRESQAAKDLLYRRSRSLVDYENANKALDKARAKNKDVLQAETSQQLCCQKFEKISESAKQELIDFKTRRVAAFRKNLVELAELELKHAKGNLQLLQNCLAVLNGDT
active: [7] -0.77
inactive: [1] -0.142 | volasertib -0.047 | [2] 0.117 | epoxomicin 0.015 | [3] -0.141 | [4] -0.131 | [5] 0.005 | rosiglitazone 0.08 | [6] 0.016 | saracatinib -0.018 | sotrastaurin 0.026 | alvocidib -0.112 | Tubastatin A -0.051 | [8] -0.125 | defactinib -0.054 | rucaparib -0.016 | [9] 0.041 | encorafenib 0.042 | [10] -0.009

SPAST (UniProt Q9UBP0)
inactive: [1] -0.128 | volasertib -0.242 | [2] 0.107 | epoxomicin 0.021 | [3] -0.077 | [4] 0.035 | [5] 0.079 | rosiglitazone 0.048 | [6] -0.046 | [7] -0.043 | saracatinib -0.016 | sotrastaurin -0.015 | alvocidib -0.203 | Tubastatin A 0.003 | [8] -0.01 | defactinib -0.056 | rucaparib 0.073 | [9] 0.115 | encorafenib 0.038 | [10] -0.037
